G9a inh: G9a (human) methyltransferase inhibition; G9a H3K9 monomethylation, AlphaScreen, 2 h; Potency, µM (top dose mostly 102 µM), actives largely listed as inhibitors; Q96KQ7; 8.8% of 350,000 active; AID 504332; note: nearly all actives have a fitted effect of over 75% in size
Target sequence (Q96KQ7 913-1193 limits assumed): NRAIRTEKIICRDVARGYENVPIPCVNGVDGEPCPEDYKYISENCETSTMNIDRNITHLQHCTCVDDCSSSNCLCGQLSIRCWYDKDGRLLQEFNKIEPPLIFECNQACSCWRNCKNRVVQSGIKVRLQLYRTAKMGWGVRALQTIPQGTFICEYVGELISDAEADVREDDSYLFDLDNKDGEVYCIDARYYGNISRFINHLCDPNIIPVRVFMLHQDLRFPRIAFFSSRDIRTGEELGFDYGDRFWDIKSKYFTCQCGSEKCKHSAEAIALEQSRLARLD
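G9a (20 nM) was preincubated 15 min with compound, then reacted 2 h at room temperature with 500 nM biotin-H3K9 peptide and 20 µM SAM. Monomethyl-H3K9 detected by AlphaScreen using anti-H3K9me1 antibody.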
L3MBTL1 inh: blocks human L3MBTL1. Q9Y468. AlphaScreen L3MBTL1–H3K9me1 peptide binding. Potency, µM (highest dose often 57.1 µM), most hits filed as inhibitors. 0.66% of 230,000 active; note: nearly all actives have a fitted effect of over 60% in size
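L3MBTL1 (50 nM) pre-complexed 30 min with biotinylated H3(1-15)K9me1 peptide (75 nM), then compounds added for 30 min at room temperature; AlphaScreen streptavidin donor/nickel chelate acceptor beads (10 ug/mL final) read after 30 min dark incubation.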
Sfp inh: blocks B. subtilis Sfp PPTase activity; Potency, µM, actives largely listed as inhibitors; Biochemical Sfp PPTase activity, qHTS; Q9F4F7; 3.5% of 310,000 active;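 note: the enzyme is Sfp with the accession as filed and its product quenches rhodamine fluorescence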
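After 15 min at room temperature with compound, 15 nM Sfp received 5 uM rhodamine-CoA plus 12.5 uM BHQ-2-ybbR (50 mM Hepes pH 7.6, 10 mM MgCl2). Rate came from the fluorescence difference over 30 min, ex 525/em 598 nm.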
BAZ2B inh: inhibitors of human BAZ2B bromodomain. Q9UIF8. AlphaScreen BAZ2B-H3K14Ac peptide displacement. Potency, µM (doses to about 114 µM), usual class: inhibitors. 4.4% of 360,000 active; note: nearly all actives have a fitted effect of over 60% in size
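BAZ2B 50 nM plus b-H3(5-23)K14Ac 50 nM, PBS pH 7.4/0.01% Tween-20, 30 min RT; compound added (max 110 uM), 30 min RT; streptavidin donor/Ni-chelate acceptor beads 10 ug/mL final, 20 min dark; AlphaScreen read.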
JMJD2A Tudor inh: JMJD2A Tudor domain (human) inhibition; O75164; AlphaScreen JMJD2A-Tudor / H3K4me3 peptide binding; Potency, µM (series often up to 114 µM), most hits filed as inhibitors; 4.4% of 390,000 active; AID 504339; note: nearly all actives have a fitted effect of over 50% in size
HP1b binding inh: blocks HP1-beta chromodomain binding to methylated histone tails | 0.56% of 390,000 active | Potency, µM (top dose mostly 114 µM), usual class: inhibitors | AID 540317 | AlphaScreen HP1-beta / biotin-H3K9me3 peptide binding; note: nearly all actives have a fitted effect of over 70% in size
Target sequence (P83916 whole entry, looked up): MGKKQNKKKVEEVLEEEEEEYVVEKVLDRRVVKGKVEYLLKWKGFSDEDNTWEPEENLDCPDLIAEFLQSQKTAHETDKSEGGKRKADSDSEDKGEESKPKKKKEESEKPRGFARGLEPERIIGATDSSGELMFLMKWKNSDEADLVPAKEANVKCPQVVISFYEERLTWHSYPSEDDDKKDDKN
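Compound inhibition of the preformed complex between 50 nM HP1-beta and 50 nM biotinylated H3K9me3 peptide was read by AlphaScreen. Buffer was PBS pH 7.4 with 0.01% Tween-20. Incubations ran 30 min at room temperature, with 10 ug/mL donor/acceptor beads.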
A number is an active result; [ ] = dose if it differs, or a comment. Hits are enriched below; roughly 12% of the tested compounds scored in any of these assays. Calls come from the whole dose curve; as a rule, active = well fitted curve in the direction sought with a large enough effect; inconclusive = small, poorly fitted or top-dose-only effect, or another doubt; inactive = no such curve, though single readings can be large; an effect the other way counts as inactive or inconclusive.

What do the screens show for `CCOc1ccccc1C(=O)NCc1ccc2c(c1)OCO2`?
G9a inh: inactive[12.7 µM]; Sfp inh: inactive; BAZ2B inh: inactive; JMJD2A Tudor inh: inactive; HP1b binding inh: inactive

What do the screens show for `COc1ccc(C(=O)n2nc(-c3ccco3)nc2SC)cc1OC`?
G9a inh: 20µM; L3MBTL1 inh: inactive; Sfp inh: inconclusive; BAZ2B inh: inactive; JMJD2A Tudor inh: inconclusive; HP1b binding inh: inactive

Results for Cc1cccc(N2C(=O)CS(=O)(=O)C23C(=O)N(Cc2c(F)cccc2Cl)c2ccccc23)c1 (stereo not given) ?
G9a inh: inactive; BAZ2B inh: inactive; JMJD2A Tudor inh: inactive; HP1b binding inh: inactive

How did O=C(NCc1ccc(Cl)cc1)c1cnc2sc(N3CCCC3)nn2c1=O do in these assays?
G9a inh: inactive; BAZ2B inh: inactive; JMJD2A Tudor inh: 79µM; HP1b binding inh: inactive

What do the screens show for `CCCCS(=O)(=O)/C=C\C=C/S(=O)(=O)CCCC`?
G9a inh: inconclusive; L3MBTL1 inh: inactive; Sfp inh: 11µM; BAZ2B inh: inactive; JMJD2A Tudor inh: inconclusive; HP1b binding inh: inactive

Results for COc1ccc(NC2CCCN(C(=O)CCN3CCCO3)C2)cc1 (stereo not given) ?
G9a inh: inconclusive; Sfp inh: inactive; BAZ2B inh: inactive; JMJD2A Tudor inh: inactive; HP1b binding inh: inactive

Results for CC(=O)c1cccc(NC(=S)N2CCc3ccccc32)c1 ?
G9a inh: 35µM; Sfp inh: inactive; BAZ2B inh: inactive; JMJD2A Tudor inh: inactive; HP1b binding inh: inactive

What do the screens show for `Cc1ccc(CNc2nc(-c3ccco3)nn2C(=O)c2ccccc2[N+](=O)[O-])cc1`?
G9a inh: 12.6µM; BAZ2B inh: 8.91µM; JMJD2A Tudor inh: inconclusive; HP1b binding inh: inconclusive

How did O=C1CC(N2CCOCC2)C(=O)N1c1cccc(Cl)c1 (stereo not given) do in these assays?
G9a inh: 44.7µM; L3MBTL1 inh: inactive; Sfp inh: inactive; BAZ2B inh: inactive; JMJD2A Tudor inh: inactive; HP1b binding inh: inactive

What do the screens show for `COc1ccc(-c2cc(=O)oc3cc(OCC(=O)NCc4ccccn4)ccc23)cc1`?
G9a inh: inactive; L3MBTL1 inh: inactive; Sfp inh: inactive; BAZ2B inh: inactive; JMJD2A Tudor inh: inactive; HP1b binding inh: inactive

Results for Cc1ccc(-c2nnc(Nc3ccc(C(=O)N(C)C)cc3)c3ccccc23)cc1S(=O)(=O)N(C)C ?
G9a inh: inactive; BAZ2B inh: inactive; JMJD2A Tudor inh: inactive; HP1b binding inh: inactive

What do the screens show for `Cc1onc(-c2c(Cl)cccc2Cl)c1NC(=O)NNc1ccccc1`?
G9a inh: 40µM; L3MBTL1 inh: inactive; Sfp inh: inactive; BAZ2B inh: inactive; JMJD2A Tudor inh: inactive; HP1b binding inh: inactive

Results for CC(=O)Nc1ccc(S(=O)(=O)NC2=C(N3CCN(Cc4ccccc4)CC3)C(=O)c3ccccc3C2=O)cc1 ?
G9a inh: inconclusive; Sfp inh: inactive; BAZ2B inh: 20µM; JMJD2A Tudor inh: 35µM; HP1b binding inh: 32µM

What do the screens show for `Cc1cc(C)cc(C(=O)NCC(=O)OCC(=O)N2c3ccccc3NC(=O)C2(C)C)c1`?
G9a inh: inactive; L3MBTL1 inh: 18µM; Sfp inh: inactive; BAZ2B inh: 45µM; JMJD2A Tudor inh: inactive; HP1b binding inh: inactive

What do the screens show for `Cc1ccc2c(=O)cc(C(=O)Nc3ccc(S(=O)(=O)Nc4onc(C)c4C)cc3)oc2c1C`?
G9a inh: inactive; BAZ2B inh: inactive; JMJD2A Tudor inh: 56µM; HP1b binding inh: inactive

Results for Cc1ccc(NC(=S)NCC2CCN(C(C)c3ccccc3)C2)cc1 (stereo not given) ?
G9a inh: 50µM; Sfp inh: inactive; BAZ2B inh: inactive; JMJD2A Tudor inh: inactive; HP1b binding inh: inactive

Results for C(=C\c1ccco1)/c1ccc2ccccc2n1 ?
L3MBTL1 inh: 14.1µM; Sfp inh: 50.1µM; BAZ2B inh: 39.8µM; JMJD2A Tudor inh: inactive; HP1b binding inh: inconclusive

Results for Cc1nn(C)c(C(=O)Nc2ccc3c(c2)OCO3)c1[N+](=O)[O-] ?
G9a inh: inactive; Sfp inh: inactive; BAZ2B inh: inactive; JMJD2A Tudor inh: inactive; HP1b binding inh: inactive

Results for Cc1csc(NC(=O)CSc2[nH]c(=O)ncc2C)n1 ?
G9a inh: inactive; L3MBTL1 inh: inactive; BAZ2B inh: inactive; JMJD2A Tudor inh: inactive; HP1b binding inh: inactive

What do the screens show for `CN1CCN(c2ncnc3ccc(-c4cccc(NS(C)(=O)=O)c4)cc23)CC1`?
G9a inh: inactive[0.501 µM]; Sfp inh: inactive

How did Cn1c(SCc2ccc(F)cc2)nc2ccc(C(=O)NCc3cccc(Cl)c3)cc21 do in these assays?
G9a inh: inactive; BAZ2B inh: inactive; JMJD2A Tudor inh: inactive; HP1b binding inh: inactive

Results for CCN(CC)CCN(C(=O)c1ccccc1OC)c1nc2ccc(F)cc2s1 ?
G9a inh: inconclusive; Sfp inh: inactive; JMJD2A Tudor inh: inactive; HP1b binding inh: inactive

What do the screens show for `CCCn1nc(C(=O)Nc2ccc(-n3cnnn3)cc2)c2ccccc2c1=O`?
G9a inh: inactive; L3MBTL1 inh: inactive; BAZ2B inh: inactive; JMJD2A Tudor inh: inactive; HP1b binding inh: inactive

Results for CCOc1ccc(Nc2nc3cc(S(=O)(=O)N(CC)CC)ccc3o2)cc1 ?
G9a inh: 2.2µM; Sfp inh: 8.9µM; BAZ2B inh: inactive; JMJD2A Tudor inh: inactive; HP1b binding inh: inactive

What do the screens show for `CCC(O)c1nc2ccccc2n1Cc1cccc(Cl)c1` (stereo not given)?
G9a inh: inactive; BAZ2B inh: inactive; JMJD2A Tudor inh: inactive; HP1b binding inh: inactive

How did O=C(NC(Cc1ccccc1)C(=O)O)/C(=C/c1cccc([N+](=O)[O-])c1)NC(=O)c1cccc(Br)c1 (stereo not given) do in these assays?
G9a inh: inactive; Sfp inh: inactive; BAZ2B inh: inactive; JMJD2A Tudor inh: inactive; HP1b binding inh: inactive

Results for COc1ccc(CCNC(=O)CCc2ccsc2)cc1OC ?
G9a inh: inactive; Sfp inh: inactive; BAZ2B inh: inactive; JMJD2A Tudor inh: inactive; HP1b binding inh: inactive

How did O=C1CCCC2=C1C(c1ccccc1)NC(=S)N2 (stereo not given) do in these assays?
G9a inh: inactive; L3MBTL1 inh: inactive; Sfp inh: inconclusive; BAZ2B inh: inactive; JMJD2A Tudor inh: inactive; HP1b binding inh: inactive

How did Nc1c(-c2nc(-c3ccccc3)no2)nnn1CC(=O)Nc1cccc(F)c1 do in these assays?
G9a inh: inconclusive; BAZ2B inh: inactive; JMJD2A Tudor inh: inconclusive; HP1b binding inh: inactive
